Screening data from PubChem.
Only a selection was taken, and hits are over-represented in it overall.
ERG-DNA inh = blocks human ERG Ets domain binding to DNA; P11308; Potency, µM (series often up to 76.9 µM), for the others: top-dose FP activity, negative = inhibition, most hits filed as inhibitors; AID 624246; fluorescence polarization, His-ERG Ets domain / labelled DNA; 370,000 tested, 0.028% active; active means well fitted inhibition curve with a large enough effect in the polarisation, with a control signal flat; inconclusive means small, poorly fitted or top-dose-only effect, or effect the other way, or a change in a side signal; inactive means no such curve, though single readings can be large or run the other way; the % refers to the polarisation;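 further: polarization taken with two DNA probes labelled with fluorescein and Texas red; potency means the concentration at half of the fitted maximal effect; % of control where 0% means no effect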
Target sequence (P11308 whole entry, looked up, the tested form may be a part): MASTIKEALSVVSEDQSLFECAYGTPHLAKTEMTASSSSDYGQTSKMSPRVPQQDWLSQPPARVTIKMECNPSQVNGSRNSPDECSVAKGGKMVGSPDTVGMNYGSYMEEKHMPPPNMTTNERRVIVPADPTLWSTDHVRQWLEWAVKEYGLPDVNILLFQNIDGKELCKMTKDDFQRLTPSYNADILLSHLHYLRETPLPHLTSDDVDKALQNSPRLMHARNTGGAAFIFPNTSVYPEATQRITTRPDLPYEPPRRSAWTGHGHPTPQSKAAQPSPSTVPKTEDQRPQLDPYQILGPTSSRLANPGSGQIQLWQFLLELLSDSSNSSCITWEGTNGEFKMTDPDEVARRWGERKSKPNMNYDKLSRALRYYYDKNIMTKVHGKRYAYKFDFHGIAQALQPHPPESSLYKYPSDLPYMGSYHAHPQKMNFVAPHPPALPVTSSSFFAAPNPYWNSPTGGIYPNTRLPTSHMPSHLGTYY
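His-tagged ERG Ets domain (1 uM in the protein solution; 300mM KCl, 50mM Tris-HCl, 1mM EDTA, 1mM DTT, pH 7.5) received compound, then a probe mix of 5 nM fluorescein-DNA and 100nM Texas-615-DNA. Fluorescence polarization was read for both dyes.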
RORg inh = inhibitors of mouse ROR gamma transcriptional activity; AID 2551; P51450; Drosophila S2 Gal4-RORgamma UAS-luciferase reporter, 20 h; 310,000 tested, 5.4% active; Potency, µM (titrated, usually from 53.6 µM), for the others: at the highest dose activity change, negative = inhibition, hits mostly inhibitors; further: potency means the concentration at half of the fitted maximal effect; on the % scale 0 is the no-effect control and ±100 the full control effect; nearly all actives have a fitted effect of over 60% in size
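In this cell-based reporter format, copper sulfate (700 uM final) drives Gal4–ROR gamma fusion expression from a metallothionein promoter in Drosophila Schneider cells; compounds preincubated 1 hr, reporter read after 20 hr at ambient temperature.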
Giardia kill = Giardia lamblia killing. Giardia lamblia trophozoite viability. activity change, % at 7.66 µM, hits read low. 340,000 tested, 0.15% active; in the data active means activity change below about -80%; inconclusive means between about -30% and that limit;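 further: parasites exposed to compound for two days anaerobically before the ATP read; on the % scale 0 is the no-effect control and ±100 the full control effect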
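Killing of trophozoites was scored by loss of ATP luminescence after a 48 hrs anaerobic exposure to compounds at 37 deg C, using 100 cells per well.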
Gal4-VP16 FLuc = counter-screen for ROR gamma inhibitors: Gal4-VP16 reporter; Drosophila S2 Gal4-VP16 UAS-luciferase, luminescence, 20 h; Potency, µM (doses to about 53.6 µM), without a hit: top-dose activity, negative = inhibition, usual class: inhibitors; 310,000 tested, 3.5% active;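 further: Gal4-VP16 expression switched on by copper sulfate through the metallothionein promoter; potency means the concentration at half of the fitted maximal effect; on the % scale 0 is the no-effect control and ±100 the full control effect; nearly all actives have a fitted effect of over 50% in size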
Integrin act MD = activators of alpha7 integrin expression for muscular dystrophy; alpha7betagal myoblasts, beta-gal FDG fluorescence, 48 h; Potency, µM (titrated, usually from 38.3 µM), for the others: at the top dose activation, actives largely listed as activators; 350,000 tested, 0.064% active; AID 624291;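 further: potency means the concentration at half of the fitted maximal effect; 100% = response of the positive control SU9516; nearly all actives have a fitted effect of over 60% in size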
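alpha7betagal+/- myoblasts (passage 13, 250/well) treated 48 h at 37C with compounds at 1:260 dilution of DMSO stock. Lysed, then beta-galactosidase activity read as FDG fluorescence (ex 480/em 540) after 30 min, with pre-read for autofluorescence.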
The depositor's hits bear a star; ? = inconclusive; nt = no result given; ! = not active in a repeat; [ ] = dose if it differs, or a comment. Unless noted, the call rests on the fitted dose curve; in most records, active means well fitted curve in the direction sought with a large enough effect; inconclusive means small, poorly fitted or top-dose-only effect, or another doubt; inactive means no such curve, though single readings can be large; an effect the other way counts as inactive or inconclusive.

SMILES	ERG-DNA inh	RORg inh	Giardia kill	Gal4-VP16 FLuc	Integrin act MD
NNc1ccc(Cl)nn1	-7%	10µM*	-6	?	-4%
Cc1cc(C(=O)O/N=C(\N)c2ccc(C(C)(C)C)cc2)no1	-12%	12%	8	24%	3%
Cc1cc(N2CCCCC2)n2ncc(-c3ccc(Cl)cc3)c2n1	-1%	37%	-16	?	-3%[7.66 µM]
COc1ccc(OC)c(NC(=S)NCCSc2ccc(C)cc2)c1	-8%	14µM*	-16	?	-13%
Cc1cc(C(=O)NNC(=S)NCc2ccco2)n(C)n1	2%	-38%	23	-15%	11%
CCOc1ccc2c(c1)c(N=NC(N)=S)c(O)n2C	-12%	?	-3	7.1µM*	9%
CCCC(=O)NC(=S)Nc1nc(-c2ccc(OC)cc2)cs1	3%	8.9µM*	-10	-16%	-11%
N/C(Cc1ccc(Cl)cc1Cl)=N\OC(=O)Cc1cccs1	-6%	34%	15	-10%	-5%
Cc1cccc(OCCN2CSC(=S)N(C)C2)c1	-1%	13µM*	-8	14µM*	-16%
Cc1nc2cc(Cl)ccc2n1-c1ccccc1	2%	16µM*	9	-22%	47%
CCN(C(=O)CCNC(=O)Cn1cnc2ccccc2c1=O)c1cc(OC)ccc1OC	-2%	nt	nt	nt	nt
C/C(=N\NC(=S)NC(C)C)c1ccccc1OC(F)F	2%	1.8µM*	2	5.6µM*	-5%
Cc1ccc(C(=O)CC(=O)c2ccccc2C)c(O)c1	4%	3.5µM*	-6	5.6µM*	-10%
Fc1cccc(Cl)c1CNn1cn[nH]c1=S	0%	?	5	3%	?
Cc1cccc2[nH]c3c(N4CCC5(CC4)OCCO5)ncnc3c12	9%	11µM*	5	5µM*	-38%
COc1ccc2nc3c(c(-c4ccccc4)c2c1)CCC3	-3%	11µM*	-24	18µM*!	0%
O=C(CCc1ccccc1)NNC(=S)NC(=O)c1ccccc1	nt	4.5µM*	8	?	-14%
CCc1c(C)c2cc3c(c(C)c2oc1=O)OCN(CCc1ccccc1F)C3	2%	nt	nt	nt	nt
S=C(Nc1ccc(Br)cc1Cl)NN1CCOCC1	9%	3.5µM*	-11	18µM*	10%
CCc1cccc(Nc2c3c(nc4ncnn24)CCC3)c1	-11%	10µM*	3	16µM*	1%
CCOC(=O)c1cnc(-n2nc(C)cc2C)nc1Nc1ccc(C)cc1	5%	0.56µM*	-18	0.79µM*	-3%
COC(=O)/C=C1\S/C(=N/N=C/c2ccco2)NC1=O	-5%	7.1µM*	-20	-16%[10 µM]	6%
O=C(NC(Cc1ccccc1)C(=O)O)/C(=C\c1ccc(Cl)cc1)NC(=O)c1ccco1 (centres undefined)	13%	nt	-15	nt	-1%
Cc1nn(C)c(C)c1N1C(=O)c2cccc3c(Br)ccc(c23)C1=O	1%	?	-12	-31%	-28%
COc1ccc(C2(N3CCN(c4cccc(C)c4C)CC3)C(=O)c3ccccc3C2=O)cc1	2%	nt	nt	nt	nt
SMILES	ERG-DNA inh	RORg inh	Giardia kill	Gal4-VP16 FLuc	Integrin act MD
Cc1cc(Nc2ccccc2)n(-c2nc3ccccc3[nH]2)n1	1%	1.6µM*	-2	3.5µM*	-34%
COc1cccc(-c2cc(C(=O)N/N=C/c3ccco3)c3ccccc3n2)c1	-15%	3.2µM*	1	7.1µM*	6%
Nc1c(-c2n[nH]c(=S)n2-c2ccc(Cl)cc2Cl)cnn1-c1ccccc1	5%	2.8µM*	17	-19%	12%
Cc1ccccc1NC(=O)c1cccc(Cn2cc(Br)c([N+](=O)[O-])n2)c1	-1%	?	-15	-14%	-28%
S=C(NCC1CCCO1)Nc1ccc(Cl)c(Cl)c1 (centres undefined)	1%	3.5µM*	-15	?	0%
Cc1ccc(Cl)cc1NC(=O)Cn1c(=O)n(Cc2ccccc2)c(=O)c2oc3ccccc3c21	9%	nt	nt	nt	nt
Fc1ccccc1	nt	-6%	nt	-6%	nt
Cc1[nH]n(-c2ccccc2)c(=O)c1/C=N\NC(=O)C1COc2ccccc2O1 (centres undefined)	-4%	0.79µM*	-12	1.1µM*	5%
CCOC(=O)c1cnc(-n2nc(C)cc2C)nc1NNc1nc(-c2ccccc2)cc(-c2ccccc2)n1	17%	0.79µM*	-10	0.71µM*	-1%
Cc1csc(NC(=O)c2cc([N+](=O)[O-])cc([N+](=O)[O-])c2)n1	11%	?	-21	2µM*	2%
O=C(Cc1c[nH]c2ccccc12)N/N=C/c1ccccc1O	-3%	2.2µM*	-1	10µM*	-15%
CC1=NN(C(=O)c2ccc(Cn3nc(C)c([N+](=O)[O-])c3C)cc2)C(O)(C(F)(F)F)C1 (centres undefined)	-6%	11µM*	-3	11µM*	-6%
C=C(C)COc1ccc(-c2n[nH]c(C)c2-c2ccc(OC)cc2)c(O)c1	-2%	2.2µM*	7	?	-53%
CC(C)S(=O)(=O)c1csc(NC(=O)Nc2cc(Cl)ccc2Cl)c1Cl	1%	-10%	-2	-15%	?
Cn1nc(CC(=O)Nc2ccc3c(c2)OCCO3)c2ccccc2c1=O	12%	-34%	-1	7.9µM*	-40%
COc1ccc(C(=O)CSc2nnc(CNC(=O)c3ccco3)n2C)cc1	-2%	4%	-1	-8%	8%
CCc1nnc(NC(=O)CSc2nnc(COc3cccc(C)c3)o2)s1	-3%	-107%	-14	?	6%
CCOC(=O)c1c(-c2ccc(C)o2)csc1NC(=O)CN1CCOCC1	1%	13%	2	-1%	-3%
Cc1nc(/C(N)=N/OC(=O)c2c(-c3ccccc3Cl)noc2C)cs1	-6%	25%	-12	-27%	25%
CCCCC(=O)N/N=C/c1ccc(-c2ccc([N+](=O)[O-])cc2)o1	6%	?	-2	10%	?
c1cc(-c2cccs2)nc(-c2cccs2)c1	-12%	0%	5	-3%	-2%
Cc1ccc(OCCSCc2nc3ccccc3[nH]2)cc1	-3%	-31%	5	?	11%
Cc1ccc(C)c(NC(=O)c2nc(S(=O)(=O)Cc3ccc(F)cc3)ncc2Cl)c1	0%	nt	nt	nt	nt
COc1ccccc1CNC(=O)c1cccc(-c2ccccc2OC)n1	nt	?	nt	7%	nt
